The list is not random: actives were taken first. Their share in the collection is about 1.8%.
UHRF1 MBD2 ctr: human UHRF1 methylated DNA binding inhibitors. Q96T88. UHRF1 binding to methylated oligo, TR-FRET. inhibition, % at 4.4 µM. actives 0.75% (n = 370,000); in the data active = inhibition above about 21%;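 also: UHRF1 SRA domain binding a hemimethylated CpG hairpin DNA probe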
Neddyl block: inhibitors of human cullin neddylation; P61081+Q13564; TR-FRET cullin neddylation, biochemical; calls only at 25 µM; actives 0.58% (n = 360,000); AID 651699; in the data active = inhibition above about 36%
Target sequence (P61081 whole entry, looked up): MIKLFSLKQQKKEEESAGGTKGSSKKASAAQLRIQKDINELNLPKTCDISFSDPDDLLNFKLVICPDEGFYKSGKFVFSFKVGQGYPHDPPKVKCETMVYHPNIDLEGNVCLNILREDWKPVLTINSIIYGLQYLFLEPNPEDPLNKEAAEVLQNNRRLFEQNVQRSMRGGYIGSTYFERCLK
Target sequence (Q13564 whole entry, looked up): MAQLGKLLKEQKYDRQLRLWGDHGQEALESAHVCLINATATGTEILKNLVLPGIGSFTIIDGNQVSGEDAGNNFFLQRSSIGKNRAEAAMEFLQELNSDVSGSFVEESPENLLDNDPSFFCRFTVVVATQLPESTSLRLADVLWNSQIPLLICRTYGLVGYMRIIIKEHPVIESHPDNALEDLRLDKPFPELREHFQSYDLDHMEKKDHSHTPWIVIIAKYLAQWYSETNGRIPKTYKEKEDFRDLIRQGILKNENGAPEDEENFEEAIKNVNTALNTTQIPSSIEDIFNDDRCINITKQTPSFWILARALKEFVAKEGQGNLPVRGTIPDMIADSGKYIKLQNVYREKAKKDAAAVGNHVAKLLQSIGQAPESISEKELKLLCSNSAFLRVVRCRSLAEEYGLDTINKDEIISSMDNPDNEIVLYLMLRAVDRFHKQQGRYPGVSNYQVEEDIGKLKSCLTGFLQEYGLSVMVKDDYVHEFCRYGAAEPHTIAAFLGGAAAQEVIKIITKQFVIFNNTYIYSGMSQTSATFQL
UBC13 polyUb: inhibitors of human UBC13 polyubiquitin chain formation; TR-FRET; inhibition, % at 20 µM; actives 0.47% (n = 330,000); AID 485273; in the data active = inhibition above about 45%, passing the limit was not always enough
MBD2 inh: blocks human MBD2 binding to methylated DNA; Q9UBB5; TR-FRET, MBD2 binding to methylated oligonucleotide; actives 0.31% (n = 370,000); inhibition, % at 4.4 µM; AID 686964; in the data active = inhibition above about 13%
Numbers stand for hits; . = inactive; / = not tested or not shown; + = active, no number.

SMILES	UHRF1 MBD2 ctr	Neddyl block	UBC13 polyUb	MBD2 inh
Cc1ccc(-n2nc3cc(C)c(N)cc3n2)cc1	.	/	.	.
O=C1CC(SC(=NCc2ccc3c(c2)OCO3)Nc2ccccc2)C(=O)N1c1ccccc1 (centres undefined)	.	.	.	.
CC(C)NC(=O)N1CCCN(c2nc3ccc(Cl)cc3s2)CC1	.	.	.	.
Cc1sc(NC(=O)CS(=O)(=O)c2ccccc2)c(C#N)c1C	.	.	.	.
Cc1cc(/C=C2\SC(=S)NC2=O)c(C)n1C	23	.	.	.
Cn1nc(-c2ccccc2)c(CN2CCN(c3ncccn3)CC2)c1Cl	33.5	.	.	.
CCCCCn1c(=O)[nH]c2cc(C(=O)N3CCN(CC)CC3)ccc2c1=O	25	.	.	.
CC1C(=O)N(Cc2cn(CCC3OCCO3)nn2)CCS(=O)(=O)N1Cc1ccc(-c2cccc(N(C)C)c2)cc1 (centres undefined)	.	.	/	.
Cc1ccc(C(C(=O)NCc2ccc(F)cc2)N(CCCO)C(=O)C2COc3ccccc3O2)o1 (centres undefined)	23.4	.	.	.
CCCCN(CC)c1nc(N)c2c(N)nc(OCC)cc2c1C#N	38	.	.	.
CCCN(CCC)CCCNC(=O)c1cc2c(=O)n(C)c3ccccc3c2n1C	.	.	.	.
Cc1cc(C)c(OCCCCN(C)C)c(Br)c1	.	.	.	.
COc1ccc(OC)c(Cc2nnc(CCC(=O)NC3CCCCCCC3)o2)c1	.	.	.	.
O=C(NC(=S)Nc1ccccc1N1CCN(C(=O)c2ccccc2)CC1)c1cccs1	.	.	.	.
CC(NS(=O)(=O)c1cn(C)c(=O)n(C)c1=O)c1ccccc1 (centres undefined)	24.4	.	.	.
Cc1cnc(C(=O)OCC(=O)N2CCC(C)CC2)cn1	.	.	.	.
CN/C(=C/[N+](=O)[O-])NCCSCc1csc(CN(C)C)n1	.	.	.	.
Cc1cc(NS(=O)(=O)c2ccc(NC(=O)NC(C)(C(F)(F)F)C(F)(F)F)cc2)no1	20.9	.	.	.
CCSC1=N/C(=C\c2ccc(-c3ccccc3[N+](=O)[O-])o2)C(=O)S1	.	.	.	.
CN1CCN(C(=S)C(=O)Nc2ccccc2)CC1	22.5	.	.	.
C[C@](N)(Cc1ccc(O)c(O)c1)C(=O)O	40.1	.	/	.
CC(C)CNC(=O)NC(=O)CSc1nc2ccccc2n1CC(C)C	.	.	.	.
O=C(CSc1nc2ccsc2c(=O)n1NC(=O)c1ccccc1)NCc1ccco1	.	.	.	.
CC(=O)c1cccc(NC(=O)C(C)OC(=O)C2=NNC(=O)CC2)c1 (centres undefined)	.	.	.	.
C#CCOCCOCCOCCNc1nc(N2CCN(C(=O)[C@H]([C@@H](C)CC)n3cc(CCCCN)nn3)CC2)nc(N2CCN(C(=O)[C@H](CCCCN)n3cc(CC(C)O)nn3)CC2)n1 (some centres undefined)	.	.	.	.
SMILES	UHRF1 MBD2 ctr	Neddyl block	UBC13 polyUb	MBD2 inh
CCCc1nc2c3ccccc3ccn2c1Cc1cccc(Cl)c1	24.4	.	/	.
CC(C)C(O)(C#CCN1CCCCC1)c1ccccc1 (centres undefined)	.	.	.	.
O=C(c1cc(-c2ccc(Br)cc2)on1)N1CCCCCC1	.	.	.	.
CC(C)CCn1c(SCC(=O)Nc2ccccc2C(F)(F)F)nc2nccnc2c1=O	22.3	.	.	.
O=S(=O)(N1CCCCC1)n1c(Cc2ccccc2)nc2ccccc21	35.1	.	.	.
N=C1CCCN1CC(=O)c1ccc(Br)cc1	22.5	.	.	.
COc1cc(C2(c3ccc(O)c(OC)c3)C(=O)Nc3c(C)cc(Br)cc32)ccc1O	31.1	.	.	.
COc1ccc(C(C)=O)cc1COC(=O)CNC(=O)c1ccc(Cl)cc1	.	.	.	.
CCCCCNC(=O)C(c1cccc2ccccc12)n1c(=O)c(-c2ccccc2)nc2ccccc21 (centres undefined)	74	.	/	.
COc1cccc(CC(=O)OCC(=O)NC2(C#N)CCCCC2)c1	45.8	.	.	.
N#CCCN1CCC(NC(=O)OCc2ccccc2)CCC1=O (centres undefined)	.	.	.	.
Oc1c(CN2CCOCC2)cc(CN2CCOCC2)cc1CN1CCOCC1	24	.	/	.
CCN(CC)C(=O)[C@H]1C[C@H](CC(=O)NCc2ccco2)C(=O)N2CCc3c([nH]c4ccc(Cl)cc34)[C@]12C	.	.	/	.
CCN(CC)c1ccc(C(=S)N2CCN(c3ccccc3)CC2)cc1	21	.	.	.
CCCCSc1nc2[nH]ncc2c(=O)[nH]1	67.9	.	.	.
Cc1ccc(C(=O)Nc2ccc(S(=O)(=O)N3CCCC3)cc2)s1	.	.	.	.
O=C(CSc1nc2ccccc2s1)N1CCCCC1	42	.	.	.

Screening data as filed in PubChem BioAssay.
